From ChEMBL document CHEMBL1961873, “Compounds: GSK PKIS; Assays: Nanosyn kinase panel” (2012)
Where “and” joins values, the source holds several entries; their conditions need not be identical. Equal entries are not always repeated.

Assays:
[1] = target: Tyrosine-protein kinase Fer (Homo sapiens) (UniProt P16591); settings: at 1 µM
[2] = target: Tyrosine-protein kinase Fes/Fps (Homo sapiens) (UniProt P07332); settings: at 0.1 µM
[3] = target: Tyrosine-protein kinase Fes/Fps (Homo sapiens) (UniProt P07332); settings: at 1 µM
[4] = target: Fibroblast growth factor receptor 1 (Homo sapiens) (UniProt P11362); settings: at 0.1 µM
Fibroblast growth factor receptor 1 (Homo sapiens), sequence (P11362 22-822 limits assumed): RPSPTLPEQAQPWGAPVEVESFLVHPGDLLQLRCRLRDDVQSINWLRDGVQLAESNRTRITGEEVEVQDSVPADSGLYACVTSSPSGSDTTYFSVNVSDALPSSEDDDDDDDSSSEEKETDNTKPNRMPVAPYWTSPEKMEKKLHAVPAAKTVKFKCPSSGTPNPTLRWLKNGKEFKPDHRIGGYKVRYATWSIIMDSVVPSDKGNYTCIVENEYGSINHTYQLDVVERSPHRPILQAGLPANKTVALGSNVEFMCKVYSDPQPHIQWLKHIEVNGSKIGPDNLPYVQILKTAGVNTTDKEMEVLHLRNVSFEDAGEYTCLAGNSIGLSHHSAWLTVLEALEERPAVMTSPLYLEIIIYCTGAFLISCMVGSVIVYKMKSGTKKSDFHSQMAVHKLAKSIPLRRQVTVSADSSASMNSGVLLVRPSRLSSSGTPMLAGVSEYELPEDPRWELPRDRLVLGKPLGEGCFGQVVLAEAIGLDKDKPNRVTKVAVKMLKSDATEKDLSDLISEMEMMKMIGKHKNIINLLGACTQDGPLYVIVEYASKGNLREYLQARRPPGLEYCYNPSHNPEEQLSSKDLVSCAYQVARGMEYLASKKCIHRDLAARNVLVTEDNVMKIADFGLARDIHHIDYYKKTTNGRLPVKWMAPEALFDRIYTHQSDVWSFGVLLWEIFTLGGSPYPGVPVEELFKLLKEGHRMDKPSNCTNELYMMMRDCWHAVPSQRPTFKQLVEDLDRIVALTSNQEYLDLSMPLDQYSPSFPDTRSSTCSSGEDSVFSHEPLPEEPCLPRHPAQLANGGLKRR

[5] = target: Fibroblast growth factor receptor 1 (Homo sapiens) (UniProt P11362); settings: at 1 µM
[6] = target: Fibroblast growth factor receptor 2 (Homo sapiens) (UniProt P21802); settings: at 0.1 µM
Fibroblast growth factor receptor 2 (Homo sapiens), sequence (P21802 22-821 limits assumed): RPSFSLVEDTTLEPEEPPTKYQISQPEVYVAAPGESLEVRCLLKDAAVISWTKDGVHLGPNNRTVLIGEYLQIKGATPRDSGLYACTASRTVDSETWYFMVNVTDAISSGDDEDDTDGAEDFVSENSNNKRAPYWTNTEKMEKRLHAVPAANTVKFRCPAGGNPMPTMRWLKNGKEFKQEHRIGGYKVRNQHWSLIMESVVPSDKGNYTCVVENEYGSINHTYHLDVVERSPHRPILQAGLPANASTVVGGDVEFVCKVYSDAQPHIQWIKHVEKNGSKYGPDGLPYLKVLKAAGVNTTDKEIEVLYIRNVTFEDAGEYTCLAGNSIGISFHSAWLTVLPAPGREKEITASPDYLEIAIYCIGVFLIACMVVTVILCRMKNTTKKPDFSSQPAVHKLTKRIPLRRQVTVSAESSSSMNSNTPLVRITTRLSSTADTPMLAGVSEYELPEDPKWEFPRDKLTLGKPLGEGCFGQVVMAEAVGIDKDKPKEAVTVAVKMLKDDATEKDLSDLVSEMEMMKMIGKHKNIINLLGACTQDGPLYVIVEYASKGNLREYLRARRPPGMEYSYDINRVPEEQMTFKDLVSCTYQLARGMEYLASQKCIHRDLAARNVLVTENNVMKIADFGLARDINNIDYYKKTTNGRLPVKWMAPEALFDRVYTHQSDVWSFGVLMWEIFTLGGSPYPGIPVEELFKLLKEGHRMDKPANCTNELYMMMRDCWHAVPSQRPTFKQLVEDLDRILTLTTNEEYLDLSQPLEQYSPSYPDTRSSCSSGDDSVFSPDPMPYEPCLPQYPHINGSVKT

[7] = target: Fibroblast growth factor receptor 2 (Homo sapiens) (UniProt P21802); settings: at 1 µM
[8] = target: Fibroblast growth factor receptor 3 (Homo sapiens) (UniProt P22607); settings: at 0.1 µM
Fibroblast growth factor receptor 3 (Homo sapiens), sequence (P22607 23-806 limits assumed): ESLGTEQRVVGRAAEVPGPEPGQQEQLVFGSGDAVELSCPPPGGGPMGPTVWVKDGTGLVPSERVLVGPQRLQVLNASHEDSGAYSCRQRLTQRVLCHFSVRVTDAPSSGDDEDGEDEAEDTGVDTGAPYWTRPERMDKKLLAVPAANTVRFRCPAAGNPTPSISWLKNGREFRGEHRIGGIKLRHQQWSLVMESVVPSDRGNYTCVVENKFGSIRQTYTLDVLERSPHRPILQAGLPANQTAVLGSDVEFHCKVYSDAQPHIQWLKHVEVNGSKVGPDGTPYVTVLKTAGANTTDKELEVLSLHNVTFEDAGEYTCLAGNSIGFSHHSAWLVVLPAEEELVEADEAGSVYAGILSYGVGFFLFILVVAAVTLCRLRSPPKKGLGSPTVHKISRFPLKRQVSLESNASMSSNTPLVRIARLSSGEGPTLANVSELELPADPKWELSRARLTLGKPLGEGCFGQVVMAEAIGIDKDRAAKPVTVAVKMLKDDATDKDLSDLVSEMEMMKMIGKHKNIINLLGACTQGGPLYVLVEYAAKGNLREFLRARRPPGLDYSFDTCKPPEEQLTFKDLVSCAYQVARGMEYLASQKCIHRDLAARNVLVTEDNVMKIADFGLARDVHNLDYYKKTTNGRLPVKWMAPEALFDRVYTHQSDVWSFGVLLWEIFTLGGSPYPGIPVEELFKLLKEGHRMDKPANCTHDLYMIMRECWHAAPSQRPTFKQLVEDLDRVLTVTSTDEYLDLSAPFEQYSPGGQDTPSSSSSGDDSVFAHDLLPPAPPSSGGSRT

[9] = target: Fibroblast growth factor receptor 3 (Homo sapiens) (UniProt P22607); settings: at 1 µM
[10] = target: Fibroblast growth factor receptor 4 (Homo sapiens) (UniProt P22455); settings: at 0.1 µM;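 also: values are mean percent inhibition of FGFR4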
Fibroblast growth factor receptor 4 (Homo sapiens), sequence (P22455 22-802 limits assumed): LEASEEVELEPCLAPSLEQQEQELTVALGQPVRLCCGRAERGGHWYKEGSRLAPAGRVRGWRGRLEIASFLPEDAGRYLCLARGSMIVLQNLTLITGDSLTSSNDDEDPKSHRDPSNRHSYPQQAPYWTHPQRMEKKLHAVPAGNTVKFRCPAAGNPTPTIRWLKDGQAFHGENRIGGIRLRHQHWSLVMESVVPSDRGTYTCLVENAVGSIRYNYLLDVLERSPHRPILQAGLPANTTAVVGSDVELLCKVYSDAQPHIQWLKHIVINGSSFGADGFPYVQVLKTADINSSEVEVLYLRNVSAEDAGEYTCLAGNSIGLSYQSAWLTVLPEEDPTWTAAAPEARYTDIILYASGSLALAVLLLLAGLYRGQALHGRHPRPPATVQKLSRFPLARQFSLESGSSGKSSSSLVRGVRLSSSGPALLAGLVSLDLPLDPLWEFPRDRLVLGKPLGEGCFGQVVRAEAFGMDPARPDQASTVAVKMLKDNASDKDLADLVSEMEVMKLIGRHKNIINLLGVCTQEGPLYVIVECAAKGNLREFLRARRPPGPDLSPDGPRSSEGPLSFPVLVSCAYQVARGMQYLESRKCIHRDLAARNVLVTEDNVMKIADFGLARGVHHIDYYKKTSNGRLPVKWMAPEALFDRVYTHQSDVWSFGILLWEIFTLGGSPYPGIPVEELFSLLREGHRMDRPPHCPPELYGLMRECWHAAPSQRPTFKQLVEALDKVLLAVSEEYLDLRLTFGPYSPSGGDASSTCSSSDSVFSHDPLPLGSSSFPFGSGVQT

Tyrosine-protein kinase Fes/Fps (Homo sapiens), sequence (P07332 whole entry): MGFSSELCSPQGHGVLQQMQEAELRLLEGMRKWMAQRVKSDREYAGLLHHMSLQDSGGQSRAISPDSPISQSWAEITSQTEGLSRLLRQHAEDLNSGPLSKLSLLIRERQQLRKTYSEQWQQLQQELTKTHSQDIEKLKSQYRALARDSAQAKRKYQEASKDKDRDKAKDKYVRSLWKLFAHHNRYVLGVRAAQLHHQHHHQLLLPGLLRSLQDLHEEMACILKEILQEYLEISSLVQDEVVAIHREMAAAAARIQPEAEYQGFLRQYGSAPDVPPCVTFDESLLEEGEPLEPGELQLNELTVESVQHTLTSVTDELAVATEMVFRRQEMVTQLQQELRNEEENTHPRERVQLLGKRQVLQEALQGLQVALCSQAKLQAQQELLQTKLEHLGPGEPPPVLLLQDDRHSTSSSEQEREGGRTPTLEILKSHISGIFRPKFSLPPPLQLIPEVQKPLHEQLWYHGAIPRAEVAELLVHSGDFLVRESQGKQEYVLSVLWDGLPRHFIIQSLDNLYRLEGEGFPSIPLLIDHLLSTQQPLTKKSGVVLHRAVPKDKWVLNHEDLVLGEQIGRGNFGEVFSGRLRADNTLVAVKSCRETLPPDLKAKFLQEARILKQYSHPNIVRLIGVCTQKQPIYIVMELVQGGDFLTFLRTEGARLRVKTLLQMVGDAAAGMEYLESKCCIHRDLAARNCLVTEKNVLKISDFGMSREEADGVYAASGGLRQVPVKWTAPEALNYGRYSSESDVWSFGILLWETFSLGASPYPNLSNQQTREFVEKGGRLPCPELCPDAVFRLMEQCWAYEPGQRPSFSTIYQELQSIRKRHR
Tyrosine-protein kinase Fer (Homo sapiens), sequence (P16591 whole entry, looked up): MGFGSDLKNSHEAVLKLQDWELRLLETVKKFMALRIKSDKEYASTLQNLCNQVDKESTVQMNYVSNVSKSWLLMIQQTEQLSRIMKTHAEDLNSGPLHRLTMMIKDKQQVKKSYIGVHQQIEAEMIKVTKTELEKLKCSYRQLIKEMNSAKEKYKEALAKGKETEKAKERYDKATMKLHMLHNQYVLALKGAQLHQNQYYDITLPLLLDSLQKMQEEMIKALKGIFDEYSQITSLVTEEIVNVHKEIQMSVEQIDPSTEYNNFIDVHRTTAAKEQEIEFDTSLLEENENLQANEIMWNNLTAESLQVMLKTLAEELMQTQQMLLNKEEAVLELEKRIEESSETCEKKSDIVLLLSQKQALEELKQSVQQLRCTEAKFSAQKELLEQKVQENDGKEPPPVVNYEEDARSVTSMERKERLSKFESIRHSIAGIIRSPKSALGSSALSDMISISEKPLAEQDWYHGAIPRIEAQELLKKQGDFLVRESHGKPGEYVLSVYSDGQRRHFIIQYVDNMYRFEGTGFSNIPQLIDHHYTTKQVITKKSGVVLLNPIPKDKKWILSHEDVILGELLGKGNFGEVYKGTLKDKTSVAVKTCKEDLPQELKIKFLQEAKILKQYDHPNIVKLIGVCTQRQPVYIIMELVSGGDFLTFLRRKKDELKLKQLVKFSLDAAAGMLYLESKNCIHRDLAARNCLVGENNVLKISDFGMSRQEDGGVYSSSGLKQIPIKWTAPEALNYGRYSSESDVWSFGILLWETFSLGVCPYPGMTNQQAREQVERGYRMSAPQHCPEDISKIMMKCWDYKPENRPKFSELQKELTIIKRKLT

SMILES | inhibition [1] | inhibition [2] | inhibition [3] | inhibition [4] | inhibition [5] | inhibition [6] | inhibition [7] | inhibition [8] | inhibition [9] | inhibition [10]
CCCNc1cccc(-n2ncc3c(N/N=C/c4ccncc4)ncnc32)c1 | 9.15% | 2.38% | 5.6% | 0.48% | 3.31% | 2.19% | 19.4% | 0.74% | 8.88% | -1.49%
O=C(O[C@H]1CN[C@H](C#Cc2cc3ncnc(Nc4ccc(OCc5cccc(F)c5)c(Cl)c4)c3s2)C1)N1CCOCC1 | 5.25% | 3.88% | 3.5% | 1.16% | 3.49% | 6.97% | 4.24% | 5.89% | 6.62% | 1.38%
Fc1ccc(Nc2nccc(-c3c(-c4ccc(C(F)(F)F)cc4)nn4ncccc34)n2)cc1F | 4.28% | 3.21% | 3.35% | 7.42% | 4.6% | 5.3% | 6.72% | 6.52% | 4.25% | -0.65%
COc1cc(Nc2ncc(-c3ccccc3)o2)cc(OC)c1 | 3.14% | 3.89% | 3.89% | 2.6% | 7.89% | 3.62% | 11.7% | 1.91% | 10.2% | -1.24%
N#Cc1cccc(Nc2ncc(-c3ccccc3)o2)c1 | 5.33% | 0.93% | 1.79% | -4.35% | 2.95% | 2.66% | 7.1% | 2.72% | 4.48% | -2.65%
Cn1c(-c2nonc2N)nc2cnccc21 | 6.7% | 2.6% | 3.53% | 4.78% | 2.36% | 2.83% | 1.91% | 5.11% | 1.94% | -0.24%
CN1CCN(Cc2ccc(-c3cc4ncnc(Nc5ccc(OCc6cccc(F)c6)c(Cl)c5)c4s3)o2)CC1 | 7.48% and 15.1% | 2.89% and 4.05% | 6.42% and 6.83% | 2.24% and 7.51% | 2.3% and 1.47% | 3.18% and 3.5% | 4.91% and 4.73% | 3.81% and 6.54% | 2.58% and 3.34% | 0.04% and -5.98%
CS(=O)(=O)CCNCc1ccoc1-c1ccc2ncnc(Nc3ccc(OCc4ccccc4)cc3)c2c1 | 1.52% | 1.6% | 0.27% | -2.87% | 2.44% | -0.37% | 2.62% | 2.09% | 3.53% | 0.96%
NS(=O)(=O)c1ccc(N/N=C2\C(=O)Nc3ccc(C(=O)NCc4ccncc4)cc32)cc1 | 5.14% | 2.4% | 1.67% | 3.12% | 5.51% | 1.27% | 11.9% | 4.61% | 8.12% | -2.09%
Nc1nonc1-c1nc2cnccc2n1C1CC1 | 0.34% and 3.05% | 2.84% and 0.98% | 3.51% and 0.87% | 13.1% and 2.25% | 8.28% and -2.04% | 5.07% and -2.09% | 8.58% and -2.64% | 7.58% and 1.46% | 8.03% and -1.3% | 0.52% and -4.76%
Cc1nnc(-c2cccc(-c3ccc(C(=O)NCC4CC4)cc3)c2)o1 | 3.05% | 4.04% | 4.25% | 2.64% | 0.61% | 4.95% | 5.08% | 6.23% | 6.22% | -0.29%
c1cnn2ncc(-c3ccnc(NCCCN4CCOCC4)n3)c2c1 | 1.85% | 2.2% | 5.72% | 1.29% | 2.22% | 1% | 3.87% | 3.61% | 1.83% | -0.18%
Cc1ccc(-c2cc3c(NC(=O)C4CC4)ncnc3o2)cc1 | 6.82% | 4.78% | 7.73% | 7.46% | 5.81% | 6.04% | 10.7% | 5.42% | 5.53% | 1.15%
Cc1c2ccc(N(C)c3ccnc(Nc4cccc(S(N)(=O)=O)c4)n3)cc2nn1C | 74.1% | 15.2% | 56.1% | 24.9% | 62.6% | 50% | 69.9% | 35.5% | 70.1% | 2.26%
CNC(=O)c1cncc(/C=C/c2ccccc2C)c1 | 4.88% | 2.38% | 1.6% | 4.11% | 3.14% | 2.42% | 4.95% | 6.04% | 4.39% | 0.55%
NS(=O)(=O)c1cccc(N/C=C2\C(=O)Nc3ccccc32)c1 | 6.18% | 3.03% | 3.46% | 5.1% | 8.92% | 7.77% | 26.9% | 8.3% | 21% | -4.72%

SMILES | inhibition [1] | inhibition [2] | inhibition [3] | inhibition [4] | inhibition [5] | inhibition [6] | inhibition [7] | inhibition [8] | inhibition [9] | inhibition [10]
CN1CCC(C(=O)Nc2n[nH]c3nc(-c4ccc(O)cc4)c(Br)cc23)CC1 | 5.19% and 5.02% | 2.73% and 2.03% | 2.01% and 1.81% | -1.64% and 2.05% | -0.75% and 5.39% | -0.3% and 14.5% | 2.81% and 5.43% | 1.48% and 6.04% | 1.79% and 4.41% | 6.09%
N#Cc1ccc2c(-c3ccnc(NC4CC4)n3)c(-c3ccc(F)cc3)nn2c1 | -0.62% | 1.05% | 1.43% | -2.46% | 1.96% | 1.16% | 2.21% | 1.76% | 1.06% | 1.18%
CNC(=O)c1sc(-n2cnc3cc(OC)c(OC)cc32)cc1OCc1ccccc1C(F)(F)F | 5.74% | 3.32% | 3.26% | -4.6% | 7.69% | 4.22% | 7.4% | 2.02% | 7.23% | 0.59%
Cc1cc(O)cc(C)c1/C=C/c1cncc(C(=O)OC(C)(C)C)c1 | 3.02% | 1.48% | 2.34% | 1.91% | 3.93% | 1.65% | 5.08% | 7.81% | 7.63% | 1.4%
CC1=C(C(=O)Nc2ccc3[nH]nc(C)c3c2)C(c2ccc(C(F)(F)F)cc2)CC(=O)N1 (stereo not given) | 3.02% | 1.58% | 2.34% | -0.57% | 9.3% | 4.48% | 13.4% | 5.62% | 8.47% | -0.06%
CC(C)c1ccc(-c2cc(-c3c[nH]nc3-c3ccccn3)ccn2)cc1 | 2.58% | 0.8% | 1.23% | 6.6% | 1.8% | -0.22% | 3.83% | 3.55% | 1.81% | 0.39%
Nc1nccc(-c2c(-c3ccc(F)cc3)ncn2C2CCNCC2)n1 | -1.75% and 3.19% | -3.81% and -0.12% | -3.68% and -0.18% | -5.66% and -0.16% | -4.83% and 1.62% | -3.3% and 0.04% | -3.58% and 1.03% | -3.25% and 3.33% | -1.53% and 2.36% | -0.08% and 3.95%
CC1=C(C(=O)Nc2ccc3[nH]ncc3c2)C(c2ccc(F)cc2)N=C(c2ccc(C(F)(F)F)nc2)N1 (stereo not given) | 2.23% | 1.4% | 2.21% | 6.73% | 7.75% | 4.37% | 9.66% | 4.88% | 7.89% | 0.81%
CCOc1ccc2c(-c3ccnc(Nc4cc(OC)cc(C(F)(F)F)c4)n3)cnn2n1 | 8.05% | 0.16% | 0.05% | 4.3% | -0.38% | -1.84% | 3.9% | 1.13% | 2.09% | 0.25%
Nc1ncnc2occ(-c3ccc(NC(=O)Nc4cc(C(F)(F)F)ccc4F)cc3)c12 | 29.4% and 17.7% | 1.99% and -1.17% | 3.25% and -0.8% | 3.81% and 0.38% | 29.8% and 19.3% | 14.1% and 7.78% | 52.2% and 43.8% | 6.93% and 1.4% | 34.3% and 17.9% | 2.49% and 0.65%
CCN1CCC(C(=O)Nc2n[nH]c3nnc(-c4cccc(F)c4F)cc23)CC1 | 1.37% | -0.22% | -1.05% | -4.59% | -1.81% | -0.41% | -2.18% | -0.59% | 2.01% | 1.8%
NC(=O)c1ccc2c(-c3ccnc(NCCCO)n3)c(-c3ccc(F)cc3)nn2c1 | 6.71% | 3% | 5.19% | 8.04% | 8.15% | 4.29% | 9.62% | 5.45% | 7.13% | 0.14%
COc1c(C(N)=O)cc(-c2ccc(Cl)cc2)cc1-c1ccc(S(N)(=O)=O)cc1 | 5.66% | 3.78% | 5.26% | 7.12% | 7.58% | 5.92% | 5.85% | 5.11% | 6.87% | 4.18%
CS(=O)(=O)CCNCc1ccc(-c2ccc3ncnc(Nc4ccc(OCc5ccccc5)cc4)c3c2)o1 | 0.38% | 3.93% | 3.54% | 6.5% | 3.85% | 3.26% | 4.3% | 4.56% | 3.89% | 1.63%
COC(=O)Nc1nc2cc(Oc3ccc(NC(=O)Nc4ccccc4)cc3)ccc2[nH]1 | 3.19% | 1.46% | 1.32% | -5.22% | 1.47% | 1.69% | 4.03% | 5.75% | 3.54% | 0.83%
